Test results taken from PubChem BioAssay (Tox21).
Inconclusive results are not listed. Activity calls are given as the source filed them. Unless noted, calls come from the whole dose curve. Peptide text beside a SMILES is read from it.

Columns and labels:
[1] = molecular target: Gonadotropin-releasing hormone receptor (Homo sapiens) (UniProt P30968); experiment: Human gonadotropin-releasing hormone receptor (GnRHR) small molecule agonists, calcium flux assay in GnRHR-HEK293 cells (AID 1920063); note: nearly all actives have a fitted effect of over 35% in size
Chain of Gonadotropin-releasing hormone receptor (Homo sapiens) (P30968 whole entry, looked up): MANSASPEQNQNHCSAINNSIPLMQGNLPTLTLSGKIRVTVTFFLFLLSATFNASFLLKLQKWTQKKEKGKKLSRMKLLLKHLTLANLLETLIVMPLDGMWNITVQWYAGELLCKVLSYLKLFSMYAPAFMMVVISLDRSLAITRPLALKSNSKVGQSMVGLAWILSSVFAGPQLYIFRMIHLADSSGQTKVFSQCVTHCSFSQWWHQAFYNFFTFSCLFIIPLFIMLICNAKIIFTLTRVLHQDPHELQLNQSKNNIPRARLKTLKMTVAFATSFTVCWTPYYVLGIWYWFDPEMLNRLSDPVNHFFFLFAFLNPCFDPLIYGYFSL
Outline: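 Cells: HEK293 stably expressing human GnRHR. Steps: overnight (18 h) culture, 1 h calcium dye loading at 37 C, compound addition, kinetic fluorescence read at 480/540 nm. Each compound tested at 15 concentrations in triplicate.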

[2] = molecular target: KiSS-1 receptor (Homo sapiens) (UniProt Q969F8); experiment: Human kisspeptin (KISS1R) small molecule agonists, calcium flux assay in KISS1R-HEK293 cells (AID 1920064; active = well fitted activation curve with a large enough effect in the repeat runs)
Chain of KiSS-1 receptor (Homo sapiens) (Q969F8 whole entry, looked up): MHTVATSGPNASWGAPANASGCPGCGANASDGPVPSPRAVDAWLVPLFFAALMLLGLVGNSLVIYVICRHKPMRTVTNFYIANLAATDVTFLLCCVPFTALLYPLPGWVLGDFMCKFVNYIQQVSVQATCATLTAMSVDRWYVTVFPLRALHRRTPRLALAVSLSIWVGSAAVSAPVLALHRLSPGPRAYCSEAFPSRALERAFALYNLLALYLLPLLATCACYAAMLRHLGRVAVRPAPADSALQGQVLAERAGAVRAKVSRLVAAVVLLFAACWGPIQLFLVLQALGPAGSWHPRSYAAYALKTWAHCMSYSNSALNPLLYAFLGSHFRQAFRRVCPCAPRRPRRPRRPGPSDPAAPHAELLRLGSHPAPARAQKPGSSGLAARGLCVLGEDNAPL
Outline: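 Cells plated and incubated 18 h; dye added, 1 h at 37 C; compounds in DMSO pinned in; signal read at 480/540 nm every second for 3 min. Each compound tested at 15 concentrations in triplicate.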

[3] = G protein-coupled receptor (GPCR) small molecule agonists, calcium flux assay: HEK293 wild type cell line counter screen (AID 1920065)
Outline: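 Counter-screen of the Tox21 10K library for non-specific calcium release: dye-loaded cells received compounds in DMSO and were monitored by kinetic fluorescence (480/540 nm, 3 min). Fifteen concentrations, run in triplicate.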

[4] = p53 small molecule agonists, cell-based qHTS assay with human liver microsomes (AID 1963577);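 note: p53 response element beta-lactamase reporter cells with liver microsomes plus NADPH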
Outline: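 Steps: plate p53RE-bla cells, incubate 5 h at 37 C; add compound in DMSO; add microsomes (0.5 mg/mL final) and NADPH (0.5 mg/mL final); incubate 16 h at 37 C; add LiveBLAzer, 2 h RT; read fluorescence.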

[5] = p53 small molecule agonists, cell-based qHTS assay with rat liver microsomes (AID 1963578)
Outline: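 Metabolic activation is supplied by rat liver microsomes with NADPH (each 0.5 mg/mL final). p53RE-bla cells incubate with compound 16 h at 37 C; reporter activity is measured by LiveBLAzer fluorescence.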

[6] = p53 small molecule agonists, cell-based qHTS assay with human liver microsomes: qHTS cell viability counter screen (AID 1963579); note: nearly all actives have a fitted effect of over 45% in size
Outline: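 After the 460/530 nm beta-lactamase read, CellTiter-Glo was added to the same wells and luminescence measured after 30 min at room temperature, giving viability of p53RE-bla cells treated 16 h with compounds plus microsomes and NADPH.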

[7] = p53 small molecule agonists, cell-based qHTS assay with rat liver microsomes: qHTS cell viability counter screen (AID 1963580); note: nearly all actives have a fitted effect of over 45% in size
Outline: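 In HCT-116 cells carrying a p53 response element-bla reporter, compounds were metabolically activated in situ by rat liver microsomes with NADPH over 16 h. Cell ATP content then served as the cytotoxicity measure.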

[8] = p53 small molecule agonists, cell-based qHTS assay: qHTS cell viability counter screen (AID 1963581); note: nearly all actives have a fitted effect of over 45% in size
Outline: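 Cells: HCT-116 with p53 response element-driven beta-lactamase. Treatment: 16 h, 37 C, compounds in DMSO. Read: CellTiter-Glo luminescence after 30 min RT.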

[9] = p53 small molecule agonists, cell-based qHTS assay (AID 1963582; active = well fitted activation curve with a large enough effect in the signal ratio in the repeat runs, not every such curve was filed as active; the % refers to the signal ratio)
Outline: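 Quantitative HTS in p53RE-bla cells: after a 5 h settling period, compounds delivered in DMSO were left on cells for 16 h at 37 C, and reporter induction was measured as fluorescence following 2 h substrate loading.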

[10] = molecular target: 5-hydroxytryptamine receptor 2A (Homo sapiens) (UniProt P28223); experiment: 5-hydroxytryptamine receptor 2A (HTR2A) small molecule antagonists, cell-based qHTS assay (AID 1963586); note: nearly all actives have a fitted effect of over 45% in size
Chain of 5-hydroxytryptamine receptor 2A (Homo sapiens) (P28223 whole entry, looked up): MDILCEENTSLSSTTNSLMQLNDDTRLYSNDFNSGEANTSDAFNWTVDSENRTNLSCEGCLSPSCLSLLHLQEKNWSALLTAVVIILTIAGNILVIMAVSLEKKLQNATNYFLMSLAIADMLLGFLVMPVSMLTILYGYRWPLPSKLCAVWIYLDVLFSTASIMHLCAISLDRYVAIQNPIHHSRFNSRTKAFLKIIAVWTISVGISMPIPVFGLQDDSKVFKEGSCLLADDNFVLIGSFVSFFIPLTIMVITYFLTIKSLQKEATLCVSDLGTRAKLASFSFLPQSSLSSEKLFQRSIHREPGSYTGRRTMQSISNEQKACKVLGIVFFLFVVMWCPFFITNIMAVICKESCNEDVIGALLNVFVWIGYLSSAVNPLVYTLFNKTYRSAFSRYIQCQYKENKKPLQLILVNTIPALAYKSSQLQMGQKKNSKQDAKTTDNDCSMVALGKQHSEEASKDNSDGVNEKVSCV
Outline: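 Antagonist-mode intracellular calcium assay: DOI (4 nM) added after 5 min compound pre-incubation at room temperature to dye-loaded HTR2A-CHO cells. Fluorescence followed for 3 min, sampled every second.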

[11] = molecular target: 5-hydroxytryptamine receptor 2A (Homo sapiens) (UniProt P28223); experiment: 5-hydroxytryptamine receptor 2A (HTR2A) small molecule agonists, cell-based qHTS assay (AID 1963587); note: nearly all actives have a fitted effect of over 30% in size
Outline: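 HTR2A-CHO cells, plated 18 h at 37 C/5% CO2, dye-loaded 1 h at 37 C; compounds in DMSO added by pin tool (agonist mode). Intracellular calcium flux read as kinetic fluorescence on FDSS over 2 min at 1 s intervals.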

[12] = molecular target: Muscarinic acetylcholine receptor M1 (Homo sapiens) (UniProt P11229); experiment: Cholinergic receptor muscarinic 1 (CHRM1) small molecule antagonists, cell-based qHTS assay (AID 1963588); note: nearly all actives have a fitted effect of over 40% in size
Chain of Muscarinic acetylcholine receptor M1 (Homo sapiens) (P11229 whole entry, looked up): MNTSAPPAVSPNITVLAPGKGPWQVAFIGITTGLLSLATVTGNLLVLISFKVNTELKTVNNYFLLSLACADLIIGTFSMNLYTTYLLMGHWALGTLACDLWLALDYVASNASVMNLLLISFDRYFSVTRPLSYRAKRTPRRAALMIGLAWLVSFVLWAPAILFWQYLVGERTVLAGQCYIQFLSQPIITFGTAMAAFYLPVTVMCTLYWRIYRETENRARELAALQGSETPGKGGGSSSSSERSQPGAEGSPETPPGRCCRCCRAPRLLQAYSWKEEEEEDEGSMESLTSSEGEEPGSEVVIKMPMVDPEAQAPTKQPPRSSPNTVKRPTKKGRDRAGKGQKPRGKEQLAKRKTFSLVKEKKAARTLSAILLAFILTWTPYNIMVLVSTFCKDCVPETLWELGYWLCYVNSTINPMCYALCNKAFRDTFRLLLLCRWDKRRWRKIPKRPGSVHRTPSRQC
Outline: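 CHRM1-CHO calcium-flux assay, antagonist mode. Cells were seeded 18 h, dye-loaded 1 h at 37 C and given compound for 5 min at RT, then acetylcholine was added at 50nM. FDSS fluorescence was read 3 min; 15 concentrations, three runs.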

[13] = molecular target: Muscarinic acetylcholine receptor M1 (Homo sapiens) (UniProt P11229); experiment: Cholinergic receptor muscarinic 1 (CHRM1) small molecule agonists, cell-based qHTS assay (AID 1963589); note: nearly all actives have a fitted effect of over 35% in size
Outline: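 Agonist-mode qHTS in CHO cells stably carrying human muscarinic M1. Intracellular calcium is tracked by fluorescence every second after compound transfer; each compound runs at 15 concentrations in three independent runs.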

[14] = cAMP Responsive Elements (CRE) small molecule agonists, cell-based qHTS assay (AID 1963590)
Outline: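 Agonist mode qHTS in CRE-bla HEK 293T cells: compounds dosed from DMSO for 3 h at 37 C/5% CO2, followed by LiveBLAzer B/G FRET substrate for 2 h at room temperature.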

[15] = cAMP Responsive Elements (CRE) small molecule antagonists, cell-based qHTS assay (AID 1963591; active = well fitted inhibition curve with a large enough effect in the signal ratio in the repeat runs, not every such curve was filed as active; the % refers to the signal ratio)
Outline: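 Antagonist mode: test compounds are co-incubated with the adenylyl cyclase activator NKH477 (0.25 uM final) on CRE-bla HEK293T cells for 3 h at 37 °C, followed by LiveBLAzer substrate loading.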

[16] = molecular target: Beta-2 adrenergic receptor (Homo sapiens) (UniProt P07550); experiment: Adrenergic beta2 receptor (ADRB2) small molecule antagonists, cell-based qHTS assay (AID 1963592); note: series mostly up to about 92 µM; nearly all actives have a fitted effect of over 50% in size
Chain of Beta-2 adrenergic receptor (Homo sapiens) (P07550 whole entry, looked up): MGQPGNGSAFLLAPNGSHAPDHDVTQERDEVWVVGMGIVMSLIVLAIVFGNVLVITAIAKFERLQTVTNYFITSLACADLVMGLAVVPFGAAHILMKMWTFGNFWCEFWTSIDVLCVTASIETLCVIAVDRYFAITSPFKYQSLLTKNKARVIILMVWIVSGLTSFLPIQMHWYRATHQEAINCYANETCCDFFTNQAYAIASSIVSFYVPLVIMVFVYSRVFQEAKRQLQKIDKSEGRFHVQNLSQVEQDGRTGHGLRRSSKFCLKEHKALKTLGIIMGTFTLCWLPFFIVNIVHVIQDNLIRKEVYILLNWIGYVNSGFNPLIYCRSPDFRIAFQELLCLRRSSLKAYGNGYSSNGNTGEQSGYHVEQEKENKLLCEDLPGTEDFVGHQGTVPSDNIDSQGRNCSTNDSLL
Outline: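 Cells (CHO, stable ADRB2 overexpression) incubated 18-20hr at 37C; compounds added from DMSO; agonist mix (1nM isoproterenol, 100uM IBMX, 25uM Ro-20-1724) added; 0.5hr RT; d2-cAMP and anti-cAMP-cryptate added; 1hr RT; 665/615 nm read.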

[17] = molecular target: D(2) dopamine receptor (Homo sapiens) (UniProt P14416); experiment: Dopamine D2 receptor (DRD2) small molecule agonists, cell-based qHTS assay (AID 1963594); note: nearly all actives have a fitted effect of over 35% in size
Chain of D(2) dopamine receptor (Homo sapiens) (P14416 whole entry, looked up): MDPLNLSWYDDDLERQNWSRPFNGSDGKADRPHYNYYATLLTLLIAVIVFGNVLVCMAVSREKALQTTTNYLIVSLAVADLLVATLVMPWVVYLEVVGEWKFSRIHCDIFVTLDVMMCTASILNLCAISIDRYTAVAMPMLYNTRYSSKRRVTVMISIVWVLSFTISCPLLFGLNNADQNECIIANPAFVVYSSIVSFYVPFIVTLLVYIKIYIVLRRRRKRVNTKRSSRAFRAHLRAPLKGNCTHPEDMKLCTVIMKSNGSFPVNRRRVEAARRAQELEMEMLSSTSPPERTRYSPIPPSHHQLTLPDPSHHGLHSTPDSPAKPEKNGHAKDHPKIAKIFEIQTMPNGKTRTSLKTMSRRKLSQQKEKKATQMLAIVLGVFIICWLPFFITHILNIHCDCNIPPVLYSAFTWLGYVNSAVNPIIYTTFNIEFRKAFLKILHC
Outline: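 HEK293 cells stably expressing DRD2 were cultured 24 h at 37 C, then given Ro20-1724 (0.1 mM final) and compounds for 10 min at room temperature. NKH477 (200nM) was then added for 30 min. cAMP was read by HTRF.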

[18] = molecular target: D(2) dopamine receptor (Homo sapiens) (UniProt P14416); experiment: Dopamine D2 receptor (DRD2) small molecule antagonists, cell-based qHTS assay (AID 1963595; active = well fitted inhibition curve with a large enough effect in the signal ratio in the repeat runs, with a control signal flat; the % refers to the signal ratio)
Outline: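 Human DRD2 antagonist qHTS measuring cAMP by HTRF. The cells are exposed to compound for 10 min, then to NKH477 (200 nM) and quinpirole (12 nM) for 30 min at RT, with Ro20-1724 (0.1 mM) present throughout.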

[19] = molecular target: Beta-2 adrenergic receptor (Homo sapiens) (UniProt P07550); experiment: Adrenergic beta2 receptor (ADRB2) small molecule agonists, cell-based qHTS assay (AID 1963593);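 note: CHO cells stably overexpressing human ADRB2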
Outline: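 CHO cells stably over-expressing ADRB2 were plated overnight at 37C, then dosed with compounds plus a stimulation mix containing 100uM IBMX and 25uM Ro-20-1724 for 0.5hr at room temperature. cAMP was measured by HTRF competition, 1hr.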

Measured: Potency

C=C(C)OC(C)=O
inactive: [1] | [2] | [3] | [4] | [5] | [6] | [7] | [8] | [9] | [10] | [11] | [12] | [13] | [14] | [15] | [16] | [17] | [18]

CCCCCCCCCCCC(=O)OC
inactive: [1] | [2] | [3] | [4] | [5] | [6] | [8] | [9] | [11] | [12] | [13] | [14] | [15] | [16] | [19] | [17] | [18]

Cc1cn([C@H]2C[C@H](N=[N+]=[N-])[C@@H](CO)O2)c(=O)[nH]c1=O
inactive: [1] | [2] | [3] | [4] | [5] | [6] | [7] | [8] | [9] | [14] | [15] | [16] | [19] | [17] | [18]

COC(=O)[C@H](Cc1ccccc1)NC(=O)[C@@H](N)CC(=O)O (H-Asp-Phe-OMe)
inactive: [1] | [2] | [3] | [4] | [5] | [6] | [7] | [8] | [9] | [10] | [11] | [12] | [13] | [14] | [16] | [19] | [17] | [18]

CC(O)COCC(C)O (configuration not stated)
inactive: [1] | [2] | [3] | [4] | [5] | [6] | [8] | [9] | [10] | [11] | [12] | [13] | [14] | [15] | [17] | [18]

c1ccc2scnc2c1
inactive: [1] | [2] | [3] | [4] | [5] | [6] | [7] | [8] | [9] | [11] | [12] | [13] | [14] | [15] | [16] | [19] | [17] | [18]
